Where “and” joins values, the source holds several entries; their conditions need not be identical. Equal values may be shown once. Records with an inconclusive call do not appear. Where a call stands in place of a potency, no number is given. More than one record can exist for a structure, and the calls need not agree. Calls of active or inactive are those of the source. The call rests on the fitted dose curve; in most records, active means well fitted curve in the direction sought with a large enough effect in the repeat runs; inconclusive means weak or mixed curves; inactive means no such curve, though single readings can be large; an effect the other way counts as inactive or inconclusive.
Legend:
[1] = Human pregnane X receptor (PXR) small molecule agonists, qHTS cell viability counter screen (AID 1346977); further: nearly all actives have a fitted effect of over 50% in size; further: potency means the concentration at half of the fitted maximal effect
Summary of the method: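 Tox21 qHTS format; PXR-Luc HepG2, 2,000/well, charcoal-stripped FBS 5%. Cpd exposure 24hr. Read: CellTiter-Fluor fluorescence, multiplexed with luciferase.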

[2] = Caspase-3/7 induction in HepG2 cells by small molecules, qHTS assay (AID 1346978); further: nearly all actives have a fitted effect of over 15% in size; further: potency means the concentration at half of the fitted maximal effect
Summary of the method: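 Wild-type HepG2 cells (2,000/well) were settled 5 h at 37 C, 5% CO2, then exposed to compounds in DMSO for 17 h. Caspase-3/7 activity was read by luminescence 30 min after adding Caspase-Glo 3/7 reagent at room temperature.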

[3] = Caspase-3/7 induction in CHO-K1 cells by small molecules, qHTS cell viability counter screen (AID 1346979); further: nearly all actives have a fitted effect of over 35% in size; further: potency means the concentration at half of the fitted maximal effect
Summary of the method: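 CellTiter-Fluor viability check, qHTS format: wild-type CHO-K1, 16hr compound treatment, 1hr reagent incubation, fluorescence read.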

[4] = Caspase-3/7 induction in CHO-K1 cells by small molecules, qHTS assay (AID 1346980); further: nearly all actives have a fitted effect of over 15% in size
Summary of the method: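 Wild-type cells were seeded at 1,500 per well and settled 5 hr at 37 C, 5% CO2, then exposed to DMSO-dissolved compounds for 17 hr. Caspase-Glo 3/7 reagent was added, and luminescence was read after 30min at room temperature.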

[5] = Caspase-3/7 induction in HepG2 cells by small molecules, qHTS cell viability counter screen (AID 1346981); further: nearly all actives have a fitted effect of over 30% in size; further: potency means the concentration at half of the fitted maximal effect
Summary of the method: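 In this quantitative HTS counter screen, compounds delivered in DMSO were left on unmodified HepG2 cells for 16 hr at 37 C. Viability was then determined fluorometrically with CellTiter-Fluor, in parallel with caspase-3/7 induction in the same wells.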

[6] = target: Cytochrome P450 2D6 (Homo sapiens) (UniProt P10635); test: Cytochrome P450 Family 2 Subfamily D Member 6 (CYP2D6) small molecule antagonists: luciferase reporter qHTS assay (AID 1671196); further: nearly all actives have a fitted effect of over 50% in size; further: potency means the concentration at half of the fitted maximal effect; on activity change, negative = inhibition: series mostly up to about 120 µM
Cytochrome P450 2D6 (Homo sapiens), sequence (P10635 whole entry, looked up): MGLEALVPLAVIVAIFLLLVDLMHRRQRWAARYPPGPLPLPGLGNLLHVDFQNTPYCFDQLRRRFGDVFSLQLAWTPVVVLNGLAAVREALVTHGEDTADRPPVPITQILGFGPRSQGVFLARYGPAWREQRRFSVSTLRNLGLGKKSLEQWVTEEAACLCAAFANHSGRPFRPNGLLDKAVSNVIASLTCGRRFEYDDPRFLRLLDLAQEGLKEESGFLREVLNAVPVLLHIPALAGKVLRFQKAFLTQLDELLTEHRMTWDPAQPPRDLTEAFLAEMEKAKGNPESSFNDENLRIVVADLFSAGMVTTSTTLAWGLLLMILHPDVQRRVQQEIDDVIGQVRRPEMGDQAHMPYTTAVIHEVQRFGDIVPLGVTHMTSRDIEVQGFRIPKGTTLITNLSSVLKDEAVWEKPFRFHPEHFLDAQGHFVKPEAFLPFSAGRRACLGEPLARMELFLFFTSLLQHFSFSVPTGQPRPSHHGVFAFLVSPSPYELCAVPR
Summary of the method: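 Test chemicals meet CYP2D6 plus proluciferin substrate (10 min, RT); NADPH regenerating solution then drives turnover for 1 h. Detection reagent halts the reaction; luminescence measured after 20 min.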

[7] = target: Cytochrome P450 2C9 (Homo sapiens) (UniProt P11712); test: Cytochrome P450 Family 2 Subfamily C Member 9 (CYP2C9) small molecule antagonists: luciferase reporter qHTS assay (AID 1671198); further: nearly all actives have a fitted effect of over 50% in size; further: potency means the concentration at half of the fitted maximal effect; on activity change, negative = inhibition: series mostly up to about 120 µM
Cytochrome P450 2C9 (Homo sapiens), sequence (P11712 whole entry, looked up): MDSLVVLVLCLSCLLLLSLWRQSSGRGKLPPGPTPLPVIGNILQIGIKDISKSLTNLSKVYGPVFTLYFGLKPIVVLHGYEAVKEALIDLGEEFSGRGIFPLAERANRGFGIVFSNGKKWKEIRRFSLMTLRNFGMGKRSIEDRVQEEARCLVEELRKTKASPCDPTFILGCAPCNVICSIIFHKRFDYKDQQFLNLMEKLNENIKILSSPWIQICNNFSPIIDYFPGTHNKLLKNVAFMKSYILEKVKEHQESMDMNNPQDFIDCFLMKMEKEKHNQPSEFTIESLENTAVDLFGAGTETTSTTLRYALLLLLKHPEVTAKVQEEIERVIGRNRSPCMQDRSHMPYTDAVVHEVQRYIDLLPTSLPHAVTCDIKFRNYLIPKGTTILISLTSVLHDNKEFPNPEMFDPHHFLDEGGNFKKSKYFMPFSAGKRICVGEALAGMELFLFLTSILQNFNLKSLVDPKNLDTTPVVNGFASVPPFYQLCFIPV
Summary of the method: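 CYP2C9 activity was measured with a P450-Glo proluciferin substrate. Enzyme–substrate mix was held with compound for 10 min at room temperature, then NADPH regeneration solution was added for 1 h at 37C. Luciferin product was read as luminescence.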

[8] = target: Cytochrome P450 1A2 (Homo sapiens) (UniProt P05177); test: Cytochrome P450 Family 1 Subfamily A Member 2 (CYP1A2) small molecule antagonists: luciferase reporter qHTS assay (AID 1671199); further: nearly all actives have a fitted effect of over 50% in size; further: potency means the concentration at half of the fitted maximal effect; on activity change, negative = inhibition: series mostly up to about 120 µM
Cytochrome P450 1A2 (Homo sapiens), sequence (P05177 whole entry, looked up): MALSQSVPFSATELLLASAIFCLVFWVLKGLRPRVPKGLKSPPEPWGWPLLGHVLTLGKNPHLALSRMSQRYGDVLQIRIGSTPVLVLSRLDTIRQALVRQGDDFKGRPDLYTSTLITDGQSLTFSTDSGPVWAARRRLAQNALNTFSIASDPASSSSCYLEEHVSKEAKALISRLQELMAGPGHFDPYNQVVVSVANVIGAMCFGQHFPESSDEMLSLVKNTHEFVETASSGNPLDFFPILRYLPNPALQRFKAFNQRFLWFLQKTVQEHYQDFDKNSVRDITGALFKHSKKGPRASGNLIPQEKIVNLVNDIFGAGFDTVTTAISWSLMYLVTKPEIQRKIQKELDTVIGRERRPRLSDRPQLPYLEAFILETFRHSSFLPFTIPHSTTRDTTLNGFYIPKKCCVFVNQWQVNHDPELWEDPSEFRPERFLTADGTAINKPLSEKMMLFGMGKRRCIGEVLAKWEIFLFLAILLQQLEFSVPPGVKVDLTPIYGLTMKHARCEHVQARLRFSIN
Summary of the method: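 Steps: enzyme-substrate mix dispensed; test compounds and furafylline control pinned in; 10 min room temperature; NADPH regeneration solution added, 1 h; reaction stopped with luciferin detection reagent; luminescence read after 20 min.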

[9] = target: Voltage-gated inwardly rectifying potassium channel KCNH2 (Homo sapiens) (UniProt Q12809); test: Human Ether-a-go-go-Related Gene (hERG) channel small molecule antagonists: fluorescence cell-based qHTS assay (AID 1671200)
Voltage-gated inwardly rectifying potassium channel KCNH2 (Homo sapiens), sequence (Q12809 whole entry, looked up): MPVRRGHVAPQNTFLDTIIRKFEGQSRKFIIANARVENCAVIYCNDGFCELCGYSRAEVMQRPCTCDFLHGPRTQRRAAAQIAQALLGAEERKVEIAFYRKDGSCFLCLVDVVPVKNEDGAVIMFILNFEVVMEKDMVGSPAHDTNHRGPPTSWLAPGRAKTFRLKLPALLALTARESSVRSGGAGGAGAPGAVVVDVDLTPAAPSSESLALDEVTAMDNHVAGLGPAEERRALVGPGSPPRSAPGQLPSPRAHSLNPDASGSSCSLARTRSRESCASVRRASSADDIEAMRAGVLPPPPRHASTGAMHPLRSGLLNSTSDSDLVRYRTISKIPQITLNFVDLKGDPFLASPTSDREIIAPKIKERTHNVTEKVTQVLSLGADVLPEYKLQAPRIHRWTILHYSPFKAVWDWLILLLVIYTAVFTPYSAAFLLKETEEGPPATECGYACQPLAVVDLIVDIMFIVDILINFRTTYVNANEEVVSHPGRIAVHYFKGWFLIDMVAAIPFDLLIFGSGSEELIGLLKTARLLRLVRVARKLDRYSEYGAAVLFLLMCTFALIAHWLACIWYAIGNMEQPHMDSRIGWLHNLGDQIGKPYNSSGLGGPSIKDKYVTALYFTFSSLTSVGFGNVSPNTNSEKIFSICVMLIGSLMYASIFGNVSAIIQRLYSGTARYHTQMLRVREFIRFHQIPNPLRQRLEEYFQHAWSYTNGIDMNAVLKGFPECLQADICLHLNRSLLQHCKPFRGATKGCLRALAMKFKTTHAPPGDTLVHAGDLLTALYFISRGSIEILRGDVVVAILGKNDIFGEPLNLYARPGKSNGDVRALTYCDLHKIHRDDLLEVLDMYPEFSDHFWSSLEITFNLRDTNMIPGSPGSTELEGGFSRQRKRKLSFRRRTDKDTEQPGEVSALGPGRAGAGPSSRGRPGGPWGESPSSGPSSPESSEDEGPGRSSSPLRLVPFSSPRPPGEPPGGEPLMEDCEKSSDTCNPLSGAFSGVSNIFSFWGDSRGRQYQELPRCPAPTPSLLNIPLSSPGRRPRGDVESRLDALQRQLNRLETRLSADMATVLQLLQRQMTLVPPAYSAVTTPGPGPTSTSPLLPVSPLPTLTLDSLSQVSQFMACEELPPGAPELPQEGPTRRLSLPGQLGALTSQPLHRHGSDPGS
Summary of the method: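 Kinetic two-minute fluorescence traces, sampled at 1 s, were collected following thallium stimulus of U2OS cells (1000 per well) that had been cultured overnight at 37 C and loaded with FluxOR II.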

[10] = target: Nuclear receptor subfamily 1 group I member 2 (Homo sapiens) (UniProt O75469); test: Human pregnane X receptor (PXR) small molecule agonists, qHTS assay (AID 1346982); further: nearly all actives have a fitted effect of over 35% in size; further: potency means the concentration at half of the fitted maximal effect
Nuclear receptor subfamily 1 group I member 2 (Homo sapiens), sequence (O75469 whole entry, looked up): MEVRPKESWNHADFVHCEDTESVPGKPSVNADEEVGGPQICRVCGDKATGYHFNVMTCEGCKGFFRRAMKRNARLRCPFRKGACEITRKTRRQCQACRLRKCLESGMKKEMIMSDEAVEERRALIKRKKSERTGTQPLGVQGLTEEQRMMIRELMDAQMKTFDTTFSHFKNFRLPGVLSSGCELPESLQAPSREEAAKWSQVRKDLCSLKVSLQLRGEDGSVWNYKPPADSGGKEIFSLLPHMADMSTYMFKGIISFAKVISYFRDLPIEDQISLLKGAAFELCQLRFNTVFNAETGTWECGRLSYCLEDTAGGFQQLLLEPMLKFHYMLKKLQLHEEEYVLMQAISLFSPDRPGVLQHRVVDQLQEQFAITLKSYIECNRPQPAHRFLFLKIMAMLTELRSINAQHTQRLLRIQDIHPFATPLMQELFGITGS
Summary of the method: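 Reporter HepG2 cells expressing PXR-Luc are cultured in charcoal-stripped FBS (5%), treated with compounds for 24 hr at 37 C, and assayed by ONE-Glo luminescence after 30 min at room temperature.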

[11] = target: Nuclear receptor subfamily 1 group I member 2 (Rattus norvegicus) (UniProt Q9R1A7); test: Rat pregnane X receptor (rPXR) activation by small molecules, qHTS assay (AID 1346983); conditions: rPXR luciferase reporter cells, One-Glo luminescence, 24 h; max activation: stronger effect = higher value; further: nearly all actives have a fitted effect of over 20% in size; further: potency means the concentration at half of the fitted maximal effect
Nuclear receptor subfamily 1 group I member 2 (Rattus norvegicus), sequence (Q9R1A7 whole entry, looked up): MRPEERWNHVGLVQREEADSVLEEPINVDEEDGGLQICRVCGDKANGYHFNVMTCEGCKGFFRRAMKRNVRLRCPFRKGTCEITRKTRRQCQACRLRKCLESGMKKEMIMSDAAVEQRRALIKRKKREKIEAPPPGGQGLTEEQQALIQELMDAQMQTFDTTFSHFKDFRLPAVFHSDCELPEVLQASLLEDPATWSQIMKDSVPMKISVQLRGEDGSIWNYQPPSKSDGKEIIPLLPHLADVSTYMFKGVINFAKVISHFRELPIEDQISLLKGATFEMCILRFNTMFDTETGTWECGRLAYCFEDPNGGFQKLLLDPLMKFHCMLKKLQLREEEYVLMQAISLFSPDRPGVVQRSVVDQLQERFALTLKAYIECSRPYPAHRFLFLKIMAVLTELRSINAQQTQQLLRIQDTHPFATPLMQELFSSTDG
Summary of the method: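 Cell-based rPXR luciferase reporter assay, 2,000 cells per well, rested 5hr at 37 C before compound addition in DMSO, then 24 hr at 37 C. One-Glo reagent was added and luminescence read after 30 min at room temperature.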

[12] = target: Nuclear receptor subfamily 1 group I member 2 (Homo sapiens) (UniProt O75469); test: Human pregnane X receptor (PXR) activation by small molecules, qHTS assay (AID 1346985); further: nearly all actives have a fitted effect of over 40% in size
Summary of the method: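 DPX-2 cells (HepG2 co-transfected with a PXR response element and a CYP3A4-promoter luciferase construct) were seeded at 2,000 per well, rested 5 hr at 37C, then exposed to DMSO-dissolved compounds for 24 hr. Activation was read as luciferase luminescence.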

[13] = target: Cytochrome P450 2C19 (Homo sapiens) (UniProt P33261); test: Cytochrome P450 Family 2 Subfamily C Member 19 (CYP2C19) small molecule antagonists: luciferase reporter qHTS assay (AID 1671197); further: nearly all actives have a fitted effect of over 65% in size; further: potency means the concentration at half of the fitted maximal effect; on activity change, negative = inhibition: series mostly up to about 120 µM
Cytochrome P450 2C19 (Homo sapiens), sequence (P33261 whole entry, looked up): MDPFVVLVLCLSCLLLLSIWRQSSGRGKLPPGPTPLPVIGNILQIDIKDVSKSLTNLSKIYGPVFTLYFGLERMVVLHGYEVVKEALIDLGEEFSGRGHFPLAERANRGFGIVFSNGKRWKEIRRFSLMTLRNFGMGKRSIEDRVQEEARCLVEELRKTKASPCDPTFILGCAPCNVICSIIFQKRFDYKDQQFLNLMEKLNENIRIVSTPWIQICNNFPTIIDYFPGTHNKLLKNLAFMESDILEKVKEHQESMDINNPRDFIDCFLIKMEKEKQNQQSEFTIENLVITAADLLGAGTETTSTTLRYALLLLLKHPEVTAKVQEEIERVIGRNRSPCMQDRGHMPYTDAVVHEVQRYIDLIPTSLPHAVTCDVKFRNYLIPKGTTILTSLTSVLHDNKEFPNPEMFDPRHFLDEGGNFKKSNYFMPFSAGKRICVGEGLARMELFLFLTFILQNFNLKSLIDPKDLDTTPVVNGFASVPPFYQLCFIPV
Summary of the method: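 First, compounds are pinned into enzyme-substrate mix and held 10 min at room temperature. Second, NADPH regeneration solution is added and plates incubate 1 h at 37C. Third, detection reagent is added and luminescence read after 20 min.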

[14] = target: Cytochrome P450 3A4 (Homo sapiens) (UniProt P08684); test: Cytochrome P450 Family 3 Subfamily A Member 4 (CYP3A4) small molecule antagonists: luciferase reporter qHTS assay (AID 1671201); further: nearly all actives have a fitted effect of over 50% in size; further: potency means the concentration at half of the fitted maximal effect; on activity change, negative = inhibition: series mostly up to about 120 µM
Cytochrome P450 3A4 (Homo sapiens), sequence (P08684 whole entry, looked up): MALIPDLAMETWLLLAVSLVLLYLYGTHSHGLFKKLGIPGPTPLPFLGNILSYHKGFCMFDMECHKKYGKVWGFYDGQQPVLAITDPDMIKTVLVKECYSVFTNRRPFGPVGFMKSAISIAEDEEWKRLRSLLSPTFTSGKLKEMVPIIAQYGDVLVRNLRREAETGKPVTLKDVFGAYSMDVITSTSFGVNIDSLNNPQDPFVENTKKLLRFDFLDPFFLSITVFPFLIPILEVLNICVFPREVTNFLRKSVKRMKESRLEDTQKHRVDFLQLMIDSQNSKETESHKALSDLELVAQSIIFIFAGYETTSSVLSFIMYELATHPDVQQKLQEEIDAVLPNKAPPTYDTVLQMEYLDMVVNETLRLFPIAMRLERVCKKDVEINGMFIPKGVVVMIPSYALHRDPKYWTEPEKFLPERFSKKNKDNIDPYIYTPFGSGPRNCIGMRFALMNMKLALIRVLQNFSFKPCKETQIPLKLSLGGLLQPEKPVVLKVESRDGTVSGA
Summary of the method: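 Proluciferin-to-luciferin conversion by CYP3A4, NADPH-regenerated, 1 h RT; luminescence read as RLU. Ketoconazole as control.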

[15] = target: Nuclear receptor subfamily 1 group I member 2 (Homo sapiens) (UniProt O75469); test: CYP3A4 induction through human pregnane X receptor (PXR) by small molecules, qHTS assay (AID 1346984); further: nearly all actives have a fitted effect of over 40% in size
Summary of the method: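 Induction measured in HepG2-based DPX-2 cells co-expressing human PXR and a CYP3A4 promoter-driven luciferase. After a 24-hour compound exposure, cells received CYP3A4 luciferin substrate at 3uM final for 3 hours, and light output was then recorded.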

Row | SMILES | Potency [1] | Potency [2] | Potency [3] | Potency [4] | Potency [5] | Potency [6] | Potency [7] | Potency [8] | Potency [9] | Potency [10] | max activation [11] | Potency [12] | Potency [13] | Potency [14] | activity change, negative = inhibition [13] | activity change, negative = inhibition [8] | Potency [11] | Potency [15]
1 | O=c1oc(=O)c2cc3c(=O)oc(=O)c3cc12 | inactive | inactive | inactive | inactive | inactive | inactive | inactive | inactive | inactive | – | – | – | – | – | – | – | – | –
2 | O=C(/C=C/c1ccccc1)OCc1ccccc1 | inactive | inactive | inactive | – | inactive | inactive | 17.8 µM (active) and 13.8 µM (active) | 11.2 µM (active) and 6.92 µM (active) | – | inactive | -0.887% (inactive) | inactive | 17.8 µM (active) and 9.77 µM (active) | inactive | – | – | – | –
3 | O=C(Nc1ccc([N+](=O)[O-])cc1Cl)c1cc(Cl)ccc1O | 1.22 µM (active) and 1.46 µM (active) | inactive | 2.17 µM (active) and 2.59 µM (active) | inactive | – | inactive | 25.2 µM (active) | 20 µM (active) | inactive | 686 nM (active) and 291 nM (active) | – | – | – | – | -2.19% [at 23.6 µM] (inactive) | -15.9% [at 23.6 µM] (inactive) | – | –
4 | CCCc1c(OCCCCc2nn[nH]n2)ccc(C(C)=O)c1O | inactive | inactive | inactive | inactive | inactive | inactive | 159 nM (active) and 246 nM (active) | 35.6 µM (active) and 30.9 µM (active) | inactive | – | – | – | 159 nM (active) and 174 nM (active) | – | – | – | – | –
5 | C#C[C@]1(O)CC[C@H]2[C@@H]3CCC4=Cc5oncc5C[C@]4(C)[C@H]3CC[C@@]21C | inactive | inactive | 43.3 µM (active) and 26.6 µM (active) | – | inactive | – | – | inactive | inactive | 30.6 µM (active) and 29.8 µM (active) | – | inactive | – | – | – | – | 7.94 µM (active) | inactive
6 | Nc1ccc(Cl)cc1Cl | inactive | inactive | inactive | inactive | inactive | inactive | inactive | 31.4 µM (active) and 39.9 µM (active) | inactive | – | – | – | inactive | – | – | – | – | –
7 | CC(C)=CCCC(C)CCO (stereo unspecified) | inactive | inactive | inactive | inactive | inactive | inactive | inactive | – | inactive | – | – | – | inactive and 50.2 µM (active) | inactive and 39.9 µM (active) | – | – | – | –
8 | Nc1ccc(Nc2ccccc2)cc1 | 30.3 µM (active) and 39.8 µM (active) and 30.6 µM (active) | inactive | 53.9 µM (active) and 43.3 µM (active) and 48.6 µM (active) | inactive | 42.8 µM (active) and 34.4 µM (active) and 48.6 µM (active) | 35.2 µM (active) and 35.6 µM (active) | 15.7 µM (active) and 25.2 µM (active) and 10 µM (active) | 35.2 µM (active) and 35.6 µM (active) and 31.7 µM (active) | inactive | – | – | – | 24.9 µM (active) and 10 µM (active) and 12.6 µM (active) | 5.58 µM (active) and 11.3 µM (active) and 7.96 µM (active) | – | – | – | –
9 | CN(C)c1nc(N(C)C)nc(N(C)C)n1 | inactive | inactive | inactive | inactive | inactive | – | – | – | inactive | – | – | – | – | – | – | – | – | –
10 | NC=O | inactive | inactive | inactive | inactive | inactive | inactive | inactive | inactive | inactive | – | – | – | inactive | inactive | – | – | – | –
11 | CC(=O)c1ccccn1 | inactive | inactive | inactive | – | inactive | inactive | inactive | 64 µM (active) and inactive | inactive | inactive | – | – | 20.2 µM (active) and inactive | inactive | – | – | – | –
12 | Cc1cccc(C(=O)O)c1 | 14.1 µM (active) | 13.5 µM (active) and inactive | 3.4 µM (active) and inactive | inactive | – | inactive | inactive | inactive | inactive | 9.57 µM (active) and inactive | – | – | inactive | inactive | – | – | – | –
13 | C=CC(C)(CCC=C(C)C)OC(C)=O (stereo unspecified) | inactive | inactive | inactive | – | inactive | inactive | inactive and 35.6 µM (active) | inactive | inactive | inactive | – | – | inactive and 17.8 µM (active) | inactive and 28.3 µM (active) | – | – | – | –
14 | Nc1ncn([C@@H]2O[C@H](CO)[C@@H](O)[C@H]2O)c(=O)n1 | 3.06 µM (active) and 3.76 µM (active) | inactive | 2.17 µM (active) and 2.98 µM (active) | – | 1.72 µM (active) and 2.98 µM (active) | inactive | inactive | inactive | inactive | 4.33 µM (active) and 10.6 µM (active) | -11.1% (inactive) | inactive | – | inactive | – | – | – | inactive
15 | O=S(=O)(O)c1ccc(O)cc1 | inactive | inactive | inactive | – | inactive | inactive | inactive | inactive | inactive | inactive | -1.73% (inactive) | inactive | inactive | inactive | – | – | – | inactive
16 | CCC(C)(O)CCCC(C)C (stereo unspecified) | inactive | inactive | inactive | inactive | inactive | inactive | inactive | inactive | inactive | – | – | – | inactive | inactive | – | – | – | –

Reference: PubChem BioAssay (Tox21)
